Screening results as filed in PubChem.
NSD2 HMT inh = blocks human histone methyltransferase NSD2. 310,000 compounds, 0.54% hits. NSD2 peptide methylation, AlphaScreen, 120 min. inhibition, % at 12.5 µM. O96028; in the data active means inhibition above about 50%
CASP6 VEID inh = caspase-6 (human) enzyme inhibition. P55212. purified caspase-6, Z-VEID-R110 cleavage fluorescence. inhibition, % at 12.5 µM. 350,000 compounds, 0.53% hits;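 active means mean inhibition across replicates at least about 35%, with every replicate also reaching that limit, limit read from the data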
Target sequence (P55212 24-179 limits assumed): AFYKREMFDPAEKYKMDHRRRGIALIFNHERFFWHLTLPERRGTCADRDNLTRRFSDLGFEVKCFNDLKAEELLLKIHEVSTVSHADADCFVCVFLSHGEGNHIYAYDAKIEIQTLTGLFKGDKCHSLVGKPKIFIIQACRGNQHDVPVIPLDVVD
Target sequence (P55212 194-293 limits assumed): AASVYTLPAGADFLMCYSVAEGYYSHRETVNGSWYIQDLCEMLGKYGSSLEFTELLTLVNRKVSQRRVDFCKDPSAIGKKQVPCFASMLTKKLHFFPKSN
N-glyco inh = N-linked glycosylation inhibition; D54 ERlucT glycosylation luciferase reporter, 24 h; percent of 100 nM tunicamycin response; reporter increase, % at 12.5 µM; 360,000 compounds, 0.23% hits; AID 588692;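 active means mean luciferase reporter signal, scaled so untreated is 0 and the glycosylation-blocking control 100, at or above a set limit in every replicate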;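 further: luciferase carries N-glycosylation sites so blocking glycosylation raises the light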
CDK5 inh = blocks human CDK5/p35 kinase activity | Q00535+Q15078 | Recombinant CDK5/p35, ADP-Glo luminescence, 60 min | inhibition, % at 10 µM | 330,000 compounds, 0.01% hits | AID 488839;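 active means highest replicate inhibition of at least 50% and at least 75% of replicates reaching 50%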
ALR inh = blocks human ALR sulfhydryl oxidase activity; P55789; purified ALR, DTT oxidation, H2O2 HRP-luminol luminescence; inhibition, % (no concentration beside the values); 290,000 compounds, 3.8% hits; AID 485317;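 active means mean replicate inhibition above about 79%, with every replicate also reaching it, limit read from the data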
Target sequence (P55789 whole entry, looked up): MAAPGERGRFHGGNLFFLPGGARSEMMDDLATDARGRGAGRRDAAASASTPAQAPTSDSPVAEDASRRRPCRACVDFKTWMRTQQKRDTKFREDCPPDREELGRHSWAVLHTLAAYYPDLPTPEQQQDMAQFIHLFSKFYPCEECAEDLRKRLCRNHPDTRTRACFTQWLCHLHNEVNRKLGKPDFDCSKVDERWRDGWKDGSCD
Mot1-301 SUMO = blocks SUMOylation pathway, rescuing yeast Mot1-301 growth | S. cerevisiae Mot1-301 growth rescue, ATP luminescence, 38.5C; percent above DMSO median, 100 means doubled | 320,000 compounds, 1% hits | growth rescue, % at 18.8 µM | AID 2716;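 active means every valid replicate shows activation above 250% relative to neutral control wells; inactive means the rest, any valid replicate at or below 250%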
Hits are given with their value; – = inactive; · = no result shown. Most compounds without a hit are left out; they make up all but 3.9% or so of the library.

SMILES | NSD2 HMT inh | CASP6 VEID inh | N-glyco inh | CDK5 inh | ALR inh | Mot1-301 SUMO
CC1CCN(C(=S)c2ccc(O)cc2)CC1 | – | · | – | – | 96 | –
O=C(C[C@@H]1C[C@@H]2c3cc(NC(=O)C4CCC4)ccc3O[C@@H]2[C@H](CO)O1)NCc1ccccc1F | · | – | · | · | · | ·
CCN(CC)S(=O)(=O)c1cccc(C(=O)OCC(=O)Nc2ccc3c(c2)c2ccccc2n3CC)c1 | – | – | 29 | – | – | –
CO[C@@H]1CN(C)C(=O)c2cc(NC(=O)C3CC3)ccc2OC[C@H](C)N(CC2CCCC2)C[C@H]1C | · | – | · | · | · | ·
Cc1nn(-c2ccccc2)c(Cl)c1/C=N/Nc1ccc(Cl)c(C(=O)O)c1 | – | · | – | – | 96 | –
CC(C)NC(=O)CC1Nc2c3ccccc3nc(=S)n2C1=O (configuration not stated) | – | · | – | – | 88 | –
C[C@@H]1CN([C@@H](C)CO)C(=O)c2c(c3ccccc3n2C)-c2ccccc2CO[C@H]1CN(C)S(=O)(=O)Cc1ccccc1 | · | – | · | · | · | ·
CCOc1ccc(-c2cc3nc(C4CCN(C(=O)OC(C)(C)C)CC4)c(C(=O)O)cn3n2)cc1 | – | · | – | – | 98 | –
O=C(O)C1CCCCC1C(=O)Nc1ccccc1Nc1ccccc1 (configuration not stated) | – | · | – | – | 99.2 | –
COC(=O)c1c(NC(=O)CCc2ccc(C)o2)sc(C)c1C | – | · | – | – | 97.1 | –
C[C@H]1CN([C@@H](C)CO)C(=O)c2cc(N(C)C)ccc2O[C@H]1CN(C)C | · | – | · | · | · | ·
CC(C)(C)S(=O)N1Cc2cc(C(=O)N3CCc4ccccc4C3)nc(-c3cccc(-c4cccnc4)c3)c2[C@@H]1CCO (some centres not stated) | · | 41.6 | – | · | · | ·
O=C(c1ccncc1)N1CC2(C1)[C@@H](c1ccccc1)[C@@H](CO)N2CC1CCCC1 | · | – | · | · | · | ·
CO[C@H]1CN(C)C(=O)c2cc(NC(=O)c3cnccn3)ccc2OC[C@H](C)NC[C@H]1C | · | – | · | · | · | ·
CO[C@H]1CN(C)C(=O)c2ccc(NC(=O)C3CCOCC3)cc2OC[C@H](C)N(CC2CC2)C[C@H]1C | · | – | · | · | · | ·
S=c1[nH]nc(C2CCCCC2)n1/N=C/c1ccncc1 | – | – | – | – | – | –
CCOc1ccc(CCNC(=O)C2CC(C)=CCC2C(=O)O)cc1OCC (configuration not stated) | – | 35.9 | – | – | – | –
CCOC(=O)c1nn(-c2ccc(OC)cc2)c(=O)c2c(N)scc12 | – | 44.5 | – | – | – | –
C[C@@H]1CCCCO[C@@H](CN(C)S(C)(=O)=O)[C@@H](C)CN([C@H](C)CO)C(=O)c2cc(NS(=O)(=O)c3cccs3)ccc2O1 | · | – | · | · | · | ·
C[C@H](CO)N1C[C@H](C)[C@@H](CN(C)C(=O)CN2CCOCC2)Oc2ncc(C#CCN(C)C)cc2C1=O | · | – | · | · | · | ·
Oc1c(Br)cc(Br)cc1CNc1ccc(F)cc1 | – | – | – | – | 98 | –
O=C(Cc1ccccn1)NCC[C@@H]1CC[C@@H](NC(=O)Nc2ccc(Cl)cc2)[C@@H](CO)O1 | · | – | · | · | · | ·
O=C(c1ccc(O)cc1)c1ccc(C(=O)c2ccc(O)cc2)cc1 | – | · | – | – | – | –
CC1CCCCC1NC(=O)c1ccc(S(=O)(=O)NNC(=O)c2ccncc2)cc1 (configuration not stated) | · | – | – | – | 98.7 | –
CC(C)NC(=O)Nc1cccc2c1O[C@@H](CN(C)S(=O)(=O)c1ccc(F)cc1)[C@H](C)CN([C@H](C)CO)C2=O | · | – | · | · | · | ·
SMILES | NSD2 HMT inh | CASP6 VEID inh | N-glyco inh | CDK5 inh | ALR inh | Mot1-301 SUMO
C[C@@H]1CN([C@H](C)CO)C(=O)c2cc(C#CCN(C)C)cnc2O[C@@H]1CN(C)S(C)(=O)=O | · | – | · | · | · | ·
O=C(Nc1ccccc1)Nc1ccc2snnc2c1 | – | · | – | – | – | –
COc1cc2sc3cc(NCCCN4CCOCC4)ccc3c(=O)c2cc1OC | · | – | – | – | 99.2 | –
Nc1cc2cccnc2cc1Cl | – | 62 | – | – | · | ·
O=[N+]([O-])c1cc(F)c2cccnc2c1O | – | 92.4 | – | – | – | –
CCC(C)Nc1nc2c(C)cccn2c(=O)c1C=Nc1ccc(OC)cc1 (configuration not stated) | – | 41 | – | – | · | –
Cc1ccc([N+](=O)[O-])cc1N | – | · | – | – | – | –
CCOC(=O)c1c(NC(=O)CCc2ccc(CC)o2)sc(C)c1C | – | – | – | – | 97.5 | –
CC(C)c1ccc(NC(=O)CN2C(=O)NC3(CCCCCCC3)C2=O)cc1 | – | – | 37 | – | – | –
Cc1ccc(S(=O)(=O)Nc2ccc3c(c2)C(=O)N([C@@H](C)CO)C[C@@H](C)[C@H](CN(C)S(C)(=O)=O)O3)cc1 | · | – | · | · | · | ·
O=C(N/N=C/c1c(O)n(-c2ccc(Cl)cn2)c(=O)c2ccccc12)C1CC1 | – | · | – | – | 95 | –
COc1ccc(NC(=O)N(C)C[C@H]2OCCCC[C@H](C)Oc3ccc(NS(=O)(=O)c4ccc(C)cc4)cc3C(=O)N([C@H](C)CO)C[C@@H]2C)cc1 | · | – | · | · | · | ·
CO[C@@H]1CN(C)C(=O)c2cc(NC(=O)c3ccc(F)cc3)ccc2OC[C@H](C)N(C(=O)c2ccc(F)cc2)C[C@@H]1C | · | – | · | · | · | ·
O=C(CSC1=Nc2ccccc2C2CC=NN12)Nc1ccc2c(c1)OCO2 (configuration not stated) | – | – | – | – | · | ·
COc1ccc(-c2cc(C(F)(F)F)c3c(=O)n(-c4ccccc4)[nH]c3n2)cc1 | – | · | – | – | 99.3 | –
Oc1ccccc1/C=N/Nc1ccccc1 | – | – | – | – | 98.8 | –
Cc1ccc(NC2CCCN(C(=O)CCN3CCCCO3)C2)cc1C (configuration not stated) | – | – | – | – | 98 | –
COC(=O)C(N)Cc1ccc(O)c(O)c1 (configuration not stated) | – | · | – | – | 99 | –
Cn1cnc(CCNC(=O)C[C@@H]2CC[C@H]3[C@@H](COC[C@@H](O)CN3C(=O)Nc3ccccc3)O2)c1 | · | – | · | · | · | ·
CC(=O)N/C(=C\c1ccccc1)C(=O)Nc1ccc(O)cc1 | – | – | – | – | 99 | –
Cc1ccc(/C=N/NC(=O)Cc2cccn2C)cc1 | – | – | – | – | – | –
COc1ccc(Br)cc1CNc1ccc(O)cc1 | – | · | – | – | 98 | ·
Cc1nonc1C(=O)N1CCCC(N2CCN(c3ccc(F)cc3)CC2)C1 (configuration not stated) | – | – | – | – | 98 | –
Cc1ccc(Nc2nc(-c3sc(C)nc3C)cs2)cc1 | – | – | – | – | – | –
S=C(NCCCN1CCOCC1)N1CCN(c2ccccc2)CC1 | – | – | – | – | 97.6 | –
SMILES | NSD2 HMT inh | CASP6 VEID inh | N-glyco inh | CDK5 inh | ALR inh | Mot1-301 SUMO
NS(=O)(=O)c1cccc(C(=O)NC2CCSc3ccccc32)c1 (configuration not stated) | – | – | – | – | – | –
COc1ccc(NC(=O)Nc2ccc3c(c2)C(=O)N([C@H](C)CO)C[C@H](C)[C@@H](CN(C)CC2CCCCC2)OCCCC[C@H](C)O3)cc1 | · | – | · | · | · | ·
Cc1c(NC(=O)CN2c3ccccc3CC2C)c(=O)n(-c2ccccc2)n1C (configuration not stated) | – | – | – | – | 97 | –
O=C(O)c1cccc2cccc(-c3c4ccc(=O)c(O)c-4oc4c(O)c(O)ccc34)c12 | · | 99 | – | – | · | ·
O=C(CN1CCOCC1)NCC[C@@H]1CC[C@H](NC(=O)c2ccccc2F)[C@@H](CO)O1 | · | – | · | · | · | ·
CN(C)CC(=O)Nc1ccc2c(c1)[C@@H]1C[C@@H](CC(=O)NCC3CC3)O[C@@H](CO)[C@@H]1O2 | · | – | · | · | · | ·
